Test systems include HCT-15 colon; HT29 colon; SNB-75 CNS; SNB-19 CNS; U251 CNS; PC-3 prostate; SK-MEL-5 melanoma; UACC-62 melanoma; LOX IMVI melanoma; SK-MEL-28 melanoma; SK-MEL-2 melanoma; EKVX NSCLC; SN12C renal; UO-31 renal; TK-10 renal; ACHN renal; CAKI-1 renal; A498 renal; CCRF-CEM leukemia; MOLT-4 leukemia.
Assay in all cases: NCI-60 one-dose screen, 48 h (100 = growth as untreated, 0 = no growth, -100 = all killed)
Conditions in all cases: 10 µM unless noted

The structures appear in SMILES notation. The panel holds about 83,000 compounds, 20% with a hit somewhere; the sample as a whole holds those more often.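 Growth was measured after 48 h exposure to one concentration of compound in 96-well plates. Values under 10 count as active.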 Unmarked numbers belong to inactive results. Calls of active or inactive are those of the source.

Turning to `Cc1ccccc1/C=C/C(=O)c1cccc(OCCCOc2cccc(C(=O)/C=C/c3ccccc3C)c2)c1`, the growth in the experiment on HCT-15 colon is 87.2% [3 µM]; in the experiment with HT29 colon, 79.6% [3 µM]; in the experiment with SNB-75 CNS, 86.1% [3 µM]; in the experiment with SNB-19 CNS, 97.1% [3 µM]; in the experiment with U251 CNS, 76.1% [3 µM]; in the experiment on PC-3 prostate, 88.8% [3 µM]. The growth in the experiment with SK-MEL-5 melanoma was 99.5% [3 µM]; in the experiment with UACC-62 melanoma it was 80.2% [3 µM]; in the experiment on LOX IMVI melanoma, 67.5% [3 µM]; in the experiment with SK-MEL-28 melanoma, 112% [3 µM]; in the experiment on SK-MEL-2 melanoma, 102% [3 µM]; in the experiment on EKVX NSCLC, 95.1% [3 µM]. For the same compound, the growth in the experiment with SN12C renal is 91.8% [3 µM]; in the experiment on UO-31 renal it was 82.8% [3 µM]; with TK-10 renal, 108% [3 µM]; in the experiment on ACHN renal it was 102% [3 µM]; in the experiment with CAKI-1 renal, 77.5% [3 µM]; in the experiment on A498 renal, 104% [3 µM]. The growth in the experiment with CCRF-CEM leukemia was 96.2% [3 µM]; in the experiment on MOLT-4 leukemia, 90% [3 µM].
As for `CN1C(=O)/C(=C\c2c(Cl)cccc2Cl)c2ccccc21`, the growth is 67% with HCT-15 colon; 84.5% in the experiment with HT29 colon; 61.3% with SNB-75 CNS; 80% in the experiment with SNB-19 CNS; 88.4% in the experiment on U251 CNS; 95% in the experiment on PC-3 prostate. Also, the growth with SK-MEL-5 melanoma is 86.5%; with UACC-62 melanoma it was 71.2%; in the experiment on LOX IMVI melanoma, 82.5%; in the experiment with SK-MEL-28 melanoma it was 94.4%; in the experiment on SK-MEL-2 melanoma, 97.7%; in the experiment on EKVX NSCLC, 87.6%. Also, the growth is 94.8% in the experiment on SN12C renal; 75.4% with UO-31 renal; 89.4% in the experiment on TK-10 renal; 97.2% in the experiment with ACHN renal; 68.3% in the experiment with CAKI-1 renal; 55.4% in the experiment on A498 renal. The growth was 89.5% with CCRF-CEM leukemia and 79.4% with MOLT-4 leukemia.
`C#CCOc1cccc(Nc2ncnc3ccc(NC(=O)C=C)cc23)c1`: the growth in the experiment with HCT-15 colon was 42.9%; in the experiment on HT29 colon it was 30.7%; in the experiment with SNB-75 CNS, 26.6%; with SNB-19 CNS it was 48.2%; in the experiment with U251 CNS, 45.6%; in the experiment on PC-3 prostate, 48.5%. Besides, the growth in the experiment on SK-MEL-5 melanoma is 65.7%; with UACC-62 melanoma, 51%; in the experiment on LOX IMVI melanoma, 41.1%; with SK-MEL-28 melanoma it was 77.8%; with SK-MEL-2 melanoma, 55%; in the experiment on EKVX NSCLC, 32%. In addition, the growth in the experiment with SN12C renal was 29.7%; in the experiment with UO-31 renal, 9.91% (active); in the experiment with TK-10 renal, -8.81% (active); with ACHN renal it was 14.9%; with CAKI-1 renal, 10.2%; in the experiment on A498 renal it was 33.5%. Moreover, the values for the growth in the experiment with CCRF-CEM leukemia and in the experiment with MOLT-4 leukemia were 25.1% and 59.8%, respectively.
With `CCOc1ccccc1Cn1ccnc1CCc1c(Cl)c(O)cc(O)c1C(=O)OC`, the growth is 104% in the experiment with HCT-15 colon; 94.8% in the experiment on HT29 colon; 88.2% in the experiment on SNB-75 CNS; 92.4% with SNB-19 CNS; 97.5% in the experiment on U251 CNS; 86.9% with PC-3 prostate. For the same compound, the growth is 94.6% with SK-MEL-5 melanoma; 92.1% in the experiment on UACC-62 melanoma; 89.2% in the experiment on LOX IMVI melanoma; 96.6% in the experiment with SK-MEL-28 melanoma; 87.5% in the experiment on SK-MEL-2 melanoma; 101% in the experiment on EKVX NSCLC. Besides, the growth is 96.9% in the experiment with SN12C renal; 78.9% with UO-31 renal; 90.4% in the experiment with TK-10 renal; 98.3% with ACHN renal; 98.6% in the experiment with CAKI-1 renal; 114% in the experiment on A498 renal. The growth is 93.6% with CCRF-CEM leukemia and 91.9% in the experiment with MOLT-4 leukemia.
Consider `O=C(Cn1cc(CSc2nc3ccccc3o2)nn1)Nc1ccc(F)cc1F`, for which the growth was 107% with HCT-15 colon; 128% in the experiment on HT29 colon; 103% in the experiment on SNB-75 CNS; 101% with SNB-19 CNS; 120% with U251 CNS; 101% in the experiment with PC-3 prostate. Moreover, the growth in the experiment on SK-MEL-5 melanoma was 98.4%; in the experiment on UACC-62 melanoma, 111%; in the experiment on LOX IMVI melanoma, 108%; in the experiment with SK-MEL-28 melanoma, 114%; in the experiment with SK-MEL-2 melanoma it was 114%; with EKVX NSCLC, 119%. For the same compound, the growth in the experiment with SN12C renal was 96.4%; in the experiment on UO-31 renal, 103%; in the experiment with TK-10 renal, 117%; in the experiment on ACHN renal, 93.9%; in the experiment with CAKI-1 renal, 105%; with A498 renal, 112%. Besides, the growth with CCRF-CEM leukemia is 113%; in the experiment with MOLT-4 leukemia it was 120%.
With `COc1ccc(C/C(C)=C(/c2ccc(OCCN(C)C)cc2)c2ccc(OC(=O)NCc3ccccc3)cc2)cc1`, the growth in the experiment with HCT-15 colon is 24.3%; in the experiment with HT29 colon, -13.7% (active); in the experiment with SNB-75 CNS, 77.7%; in the experiment with SNB-19 CNS it was 85.6%; in the experiment on U251 CNS, 45.7%; in the experiment on PC-3 prostate, 68.4%. Moreover, the growth in the experiment with SK-MEL-5 melanoma was 63.1%; with UACC-62 melanoma, 69.3%; in the experiment on LOX IMVI melanoma it was -12% (active); in the experiment with SK-MEL-28 melanoma, 54.6%; with SK-MEL-2 melanoma, 90.5%; in the experiment on EKVX NSCLC, 72.2%. Besides, the growth in the experiment with SN12C renal was 74.2%; in the experiment with UO-31 renal, 46.4%; with TK-10 renal it was 78.5%; with ACHN renal, 90.9%; in the experiment with CAKI-1 renal it was 67.1%; in the experiment with A498 renal, 85.7%. Also, the growth with CCRF-CEM leukemia was 47.2%; in the experiment with MOLT-4 leukemia it was 37.3%.
Consider `CC(=O)c1c(C)nc(SCC(=O)Nc2cccc(O)c2)n1-c1ccc(Cl)cc1`, for which the growth in the experiment on HCT-15 colon was 95%; in the experiment on HT29 colon, 102%; with SNB-75 CNS it was 62.8%; with SNB-19 CNS, 92%; with U251 CNS, 91.9%; with PC-3 prostate it was 89.6%. Further, the growth in the experiment on SK-MEL-5 melanoma is 93.2%; in the experiment on UACC-62 melanoma it was 75.3%; in the experiment on LOX IMVI melanoma, 104%; with SK-MEL-28 melanoma, 106%; in the experiment with SK-MEL-2 melanoma, 104%; in the experiment with EKVX NSCLC, 96.4%. Further, the growth was 83.8% in the experiment on SN12C renal; 86.3% in the experiment with UO-31 renal; 107% in the experiment with TK-10 renal; 107% in the experiment on ACHN renal; 90.6% with CAKI-1 renal; 91.9% with A498 renal. Further, the growth was 96% with CCRF-CEM leukemia and 95.4% with MOLT-4 leukemia.
Regarding `CC(=O)c1c(C)nc2ccccc2c1/C=C/c1ccc(F)cc1`, the growth is 84.8% in the experiment with HCT-15 colon; 90.7% in the experiment on HT29 colon; 82.4% with SNB-75 CNS; 93% in the experiment with SNB-19 CNS; 86.7% in the experiment with U251 CNS; 79.1% in the experiment with PC-3 prostate. The growth in the experiment with SK-MEL-5 melanoma was 69.5%; in the experiment with UACC-62 melanoma, 74.9%; in the experiment on LOX IMVI melanoma it was 81.4%; in the experiment with SK-MEL-28 melanoma it was 114%; in the experiment on SK-MEL-2 melanoma, 93.3%; with EKVX NSCLC it was 75.5%. In addition, the growth in the experiment on SN12C renal is 93.3%; in the experiment with UO-31 renal it was 67.6%; in the experiment with TK-10 renal, 91.8%; in the experiment on ACHN renal, 85.4%; in the experiment with CAKI-1 renal, 75.7%; in the experiment with A498 renal it was 84.6%. In addition, the figures for the growth in the experiment on CCRF-CEM leukemia and in the experiment with MOLT-4 leukemia were 82% and 84.1%, respectively.
